High-throughput results from PubChem BioAssay.
KB-V1 MDR tox: kills drug-selected multidrug resistant KB-V1 cells | Potency, µM (series often up to 46.1 µM), most hits filed as cytotoxic | AID 1347076 | 3.4% of 400,000 active | KB-V1 MDR cells viability, CellTiter-Glo, 72 h; also: % is scaled to controls: 0 for no effect and ±100 for the full control effect; nearly all actives have a fitted effect of over 60% in size
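qHTS viability screen in drug-selected KB-V1 MDR cells: 72 h compound treatment at 37 degrees C, ATP luminescence end point.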
MCF10A rerep: induces DNA re-replication in MCF 10a normal breast cells. AID 624296. Potency, µM (titrated, usually from 46.1 µM), inactives show at the top dose activity, positive = re-replication, most hits filed as activators. MCF 10A DNA re-replication, Hoechst nuclear intensity, 48 h. 2.9% of 350,000 active; also: % of control where 0% means no effect; nearly all actives have a fitted effect of over 50% in size
SW480 rerep: induces DNA re-replication in SW480 colon adenocarcinoma cells | SW480 DNA re-replication, Hoechst DNA content imaging, 48 h | Potency, µM (top dose mostly 46.1 µM), inactives show at the top dose re-replication activation, usual class: activators | 1.8% of 340,000 active | AID 624297; also: % of control where 0% means no effect; nearly all actives have a fitted effect of over 55% in size
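Readout is total intensity of Hoechst-stained nuclei, excited at 405 nm and collected at 500-530 nm. Compound treatment lasted 48 hr at 37 C in 5% CO2 before staining.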
KB-3-1 tox: KB-3-1 parental cell cytotoxicity; 1.4% of 400,000 active; KB-3-1 viability, CellTiter-Glo ATP luminescence, 72 h; Potency, µM (highest dose often 46.1 µM), actives largely listed as cytotoxic; also: % is scaled to controls: 0 for no effect and ±100 for the full control effect; nearly all actives have a fitted effect of over 60% in size
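Viability of parental KB-3-1 cells, measured by CellTiter-Glo luminescence, followed a 72 h incubation at 37 °C with pinned compounds in phenol-red-free DMEM containing 10% FBS.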
HT1080 IDH1KD tx: toxicity to HT-1080 IDH1 knockdown cells (counter line). HT-1080 IDH1 knockdown viability, ATP luminescence, 48 h. AID 686971. Potency, µM (highest dose often 46.1 µM), for inactives: top-dose activity, negative = toxicity, hits mostly cytotoxic. 2% of 360,000 active;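 also: 0% = DMSO wells and -100% = cell-free medium wells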
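Using the IDH1-knockdown HT-1080 line run in the same batch and compound series as the NT line, viability after 48 h at 37 °C was determined by CellTiter-Glo luminescence and expressed as % activity.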
HT1080NT lethal: kills 2HG-producing HT-1080-NT fibrosarcoma cells; Potency, µM (titrated, usually from 46.1 µM), for the others: at the highest dose activity, negative = less viability, actives largely listed as cytotoxic; 1.6% of 360,000 active; HT-1080-NT fibrosarcoma viability, CellTiter-Glo ATP luminescence, 48 h; AID 686970;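 also: NT is the 2HG producing partner of a matched IDH1 knockdown line; 0% = DMSO-treated cells and -100% = media-only wells without cells; nearly all actives have a fitted effect of over 55% in size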
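A 48-hour cytotoxicity screen used HT-1080-NT cells plated 2 hours before compound delivery. ATP-based CellTiter-Glo luminescence measured viability, normalized to DMSO and no-cell controls.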
* marks the source's active call; other numbers are inactive results; i = inactive; ? = inconclusive; / = no result given; ! = a repeat was not active; [ ] = dose if it differs, or a comment. Sampled rows, rich in hits. Any-hit rate of the full collection: about 8%. Calls follow the shape of the dose curve; as a rule, active = well fitted curve in the direction sought with a large enough effect; inconclusive = small, poorly fitted or top-dose-only effect, or another doubt; inactive = no such curve, though single readings can be large; an effect the other way counts as inactive or inconclusive. Potency is read from the fitted curve at half-maximal effect.

SMILES	KB-V1 MDR tox	MCF10A rerep	SW480 rerep	KB-3-1 tox	HT1080 IDH1KD tx	HT1080NT lethal
Cc1cc(-c2nn(-c3ccccc3F)cc2CN2CCN(c3ccccn3)CC2)c(C)s1	16µM*	?	-33%[1.84 µM]	i	?	-4%
CSc1ccccc1OCc1cc(C(=O)NCc2csc(C(C)C)n2)no1	i	5%	-13%	i	-4%	-2%
CC(=O)c1cc2c(cc1NC(=O)c1cc(C)nn1-c1ccccc1)OCO2	i	?	?	5.8µM*	-7%	0%
CC1=C(C(=O)N2CCCCCC2)CC(CC(=O)NCCCCc2ccccc2)C(=O)N1CCC1=CCCCC1 (stereo not given)	16µM*	/	/	?	?	?
COc1ccc(CCN2C(=O)N(c3ccc(F)cc3)C(=O)C2CC(=O)Nc2ccc(OC)cc2)cc1 (stereo not given)	i	/	/	i	/	/
Cc1ccccc1C(=O)NCC(=O)N1CCN(C/C=C/c2ccccc2)CC1	i	-1%	-4%	i	-1%	6%
O=C(N/N=C/c1c[nH]c2ccccc12)C1CC1c1ccccc1 (stereo not given)	?	2%	-1%	i	-14%	-14%
CCOC(=O)Cc1csc(NC(=O)CSc2nnc(-c3ccncc3)o2)n1	i	16%	15µM*	i	0%	-4%
COc1ccc(CNCCC(c2ccc(OC)cc2)c2ccccc2OC)cc1 (stereo not given)	?	?	?	?	21µM*	15µM*
COc1ccc(C2CC(=O)N3C(=C2C#N)SCC3(O)c2ccccc2)cc1 (stereo not given)	21µM*	21%	-2%	i	?	-14%
CCN1CCN(Cc2ccc(NC(=O)c3ccc(C)c(NC(=O)c4cccc5[nH]ccc45)c3)cc2C(F)(F)F)CC1	?	?	3.3µM*	16µM*!	?	?
CC12CCC(O)CC1=CCC1C2CCC2(C)c3[nH]ncc3CC12 (stereo not given)	i	15µM*	?	i	?	-25%
C=C(CN(C)C)C(=O)c1cc(C)ccc1C	?	2.6µM*	5.8µM*	?	4.6µM*	?
O=C1C=CC2C(c3ccc4c(c3)OCO4)CC1N2Cc1ccccc1 (stereo not given)	?	?	4%	9.2µM*	-20%	-19%
CCSc1cc(C)nc2c(-c3ccccc3)c(C)nn12	i	20%	-3%	i	8%	2%
COc1ccc(OC2CCN(C(=O)Nc3ccc(C)cc3)CC2)cc1	i	15%	-6%	i	3%	-2%
CCN1CCOC(=O)C1CC(=O)Nc1cc(C)ccc1OC (stereo not given)	?	/	/	i	/	/
CC(NC(=O)c1cccc(OC2CCN(C(=O)C3CC3)CC2)c1)c1ccc(F)cc1 (stereo not given)	/	3%	9%	/	-1%	1%
COc1cc(OC)c(C=Cc2ccncn2)c(OC)c1	i	/	/	i	0%	11%
CCCCOc1ccc(S(=O)(=O)NCc2csc(C)n2)cc1	?	-2%	-5%	18µM*	-22%[9.24 µM]	?
COc1ccc(OC)c(C2=NOC(C(=O)NCc3ccco3)C2)c1 (stereo not given)	16µM*	13µM*	?	?	?	-19%
CCc1cccc(CC)c1NC(=O)CCCSc1nc2ccccc2s1	12µM*	15%	/	?	-22%	-3%
Cc1cc(C)n(CC(=O)NC2C(=O)N3C(C(=O)O)=C(CSc4nnc(C)s4)CSC23)n1 (stereo not given)	i	0.73µM*	-6%	i	4%	4%
CCOCCCn1c(SCC(=O)N2CCOCC2)nc2ccccc2c1=O	?	-15%	-13%	i	2%	5%
CS(=O)(=O)N1CCN(Cc2cc(=O)n3ccsc3n2)CC1	i	-16%	?	i	-2%	-1%
SMILES	KB-V1 MDR tox	MCF10A rerep	SW480 rerep	KB-3-1 tox	HT1080 IDH1KD tx	HT1080NT lethal
CSc1ccc(CN(C)Cc2nc3cc(C(F)(F)F)ccc3c(=O)[nH]2)cc1	23µM*	15%	-10%	i	-2%	-1%
FC(F)(F)c1ccc(/C=N/N2CCN(Cc3cccc4ccccc34)CC2)cc1	i	7%	-4%	i	4%	8%
COc1cc2c(cc1OC)C(COc1ccccc1OC)N(C(=O)C(C)C)CC2 (stereo not given)	?	-4%	2%	i	10%	9%
Cc1ccc(C(=O)Cc2nc3ccccc3[nH]2)cc1	i	0%	19%	i	-30%	3%
COc1ccccc1S(=O)(=O)Cc1ccc(C(=O)N2CCN(c3cc(Cl)ccc3C)CC2)o1	18µM*	/	/	?	/	/
COc1cc(OC)c(OC)cc1/C=C1/Cc2ccccc2C1=O	i	-1%	9%	i	-1%	8%
Cc1ccc(CNC(=O)C2CCCN(Cc3nc(-c4cccc(C)c4)oc3C)C2)cc1 (stereo not given)	i	/	/	i	/	/
C=CCNC(=O)c1cn(CC)c2cc(N3CCN(C(=O)c4ccco4)CC3)c(F)cc2c1=O	?	-2%	19%	i	-5%	-1%
Cn1cc(C(=O)c2ccc(Cl)cc2Cl)cc1C(=O)N/N=C(\N)COc1ccc(Cl)cc1	?	9%	?	?	16µM*	?
Cc1ccc(CSc2nccc(-c3c(C)nc4ccccn34)n2)cc1	6.5µM*	3.7µM*	?	18µM*	1%	2%
CN(NC(=O)Nc1ccc(Cl)cc1)c1ncc(C(F)(F)F)cc1Cl	16µM*	18%	?	?	?	?
COC(=O)c1c(NC(=O)Cc2coc3cc(C)ccc23)sc2c1CCC2	i	/	/	i	/	/
CC(C(=O)Nc1ccccc1Br)N1c2cccc3cccc(c23)S1(=O)=O (stereo not given)	i	19%	7%	i	?	-19%
O=C(CSc1nncn1-c1ccccc1)Nc1cccc(S(=O)(=O)N2CCCCC2)c1	/	3%	2%	/	/	/
CC[C@@H]1C(c2ccc(F)cc2)=NN(c2ccccc2)[C@H]1C(=O)N1CCOC1=O	i	?	16%	i	-8%	-6%
CC(=O)c1ccc2c(c1)N(C)c1ccccc1S2	23µM*	?	1%	?	-10%	0%
